Reference: PubChem BioAssay
Active and inactive are the calls of the source.

How the values were obtained:
[1] = tested on: Plasmodium falciparum Sir2 (PF13_0152, Sir2A); test: Plasmodium falciparum Sir2A binding compounds – biochemical, small-molecule microarray, 635 nm fluorescence, primary screen (AID 1098); conditions: fluorescence 635 nm, higher = more signal;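 note: score merges spot fluorescence intensity with its signal-to-noise ratio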
[2] = probe aDKK1 binding to arrayed compounds – biochemical, biotinylated probe, 635/667 nm fluorescence, primary screen (AID 1099); conditions: small-molecule microarray, higher = more signal;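 note: score merges 667nm spot fluorescence with signal to noise across triplicate slides; reference of the scale not given here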
[3] = probe aCHRDL2 binding to arrayed compounds – biochemical, biotinylated probe, 635/667 nm fluorescence, primary screen (AID 1100); conditions: small-molecule microarray, higher = more signal
[4] = change in splice reporter luminescence, either direction, cell-based, HEK293, spliceosome inhibition project, primary screen (AID 1101); conditions: HEK293 splicing luciferase reporter, 24 h, higher = more signal, called active from +8 up or from −8 down;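 note: HEK293 cells carrying a splicing-competent luciferase reporter gene; test concentration not given here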
[5] = target: Fibroblast growth factor 10 (Homo sapiens) (UniProt O15520); test: compounds binding fibroblast growth factor 10 – biochemical, small-molecule microarray, 635 nm fluorescence, primary screen (AID 1102); conditions: FGF10 binding, fluorescence 635 nm, higher = more signal
[6] = tested on: glycogen synthase kinase-3 (GSK3A per assay name; protocol says GSK3B); test: compounds binding glycogen synthase kinase-3 – biochemical, small-molecule microarray, 635 nm fluorescence, GSK3A, primary screen (AID 1103); conditions: fluorescence 635 nm, higher = more signal; note: the record names both GSK3A and GSK3B
[7] = target: Epidermal growth factor receptor (Homo sapiens) (UniProt P00533); test: compounds binding epidermal growth factor receptor – biochemical, small-molecule microarray, 635 nm fluorescence, primary screen (AID 1104); conditions: EGFR binding, higher = more signal;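 note: score merges 667 nm emission intensity with spot signal to noise over triplicate slides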
[8] = target: Follistatin-related protein 3 (Homo sapiens) (UniProt O95633); test: compounds binding follistatin-related protein 3 – biochemical, small-molecule microarray, 635 nm fluorescence, primary screen (AID 1105); conditions: FSTL3 binding, higher = more signal;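 note: score merges emission near 667 nm and signal to noise per printed spot across three slides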
[9] = target: Dickkopf-related protein 1 (Homo sapiens) (UniProt O94907); test: small molecules binding DKK1 protein – biochemical, small-molecule microarray, 635 nm fluorescence scan, primary screen (AID 1106); conditions: higher = more signal;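 note: score merges emission near 667 nm with signal to noise over three replicate slides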
[10] = tested on: Inhibin beta A chain (activin A); test: small molecules binding activin A – biochemical, small-molecule microarray, 635 nm fluorescence scan, primary screen (AID 1107); conditions: INHBA, higher = more signal;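 note: mouse activin A protein probed at 4.33 µg/mL on printed slides; score merges bound-protein fluorescence near 667 nm with spot signal-to-noise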

Sequence of Fibroblast growth factor 10 (Homo sapiens) (O15520 whole entry, looked up): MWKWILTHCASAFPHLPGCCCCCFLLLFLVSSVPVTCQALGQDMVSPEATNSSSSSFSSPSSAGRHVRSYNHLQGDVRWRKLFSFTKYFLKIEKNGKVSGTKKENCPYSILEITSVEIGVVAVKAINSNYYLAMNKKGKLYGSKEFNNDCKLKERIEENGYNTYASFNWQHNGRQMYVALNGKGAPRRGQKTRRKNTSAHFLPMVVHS
Sequence of Epidermal growth factor receptor (Homo sapiens) (P00533 whole entry, looked up): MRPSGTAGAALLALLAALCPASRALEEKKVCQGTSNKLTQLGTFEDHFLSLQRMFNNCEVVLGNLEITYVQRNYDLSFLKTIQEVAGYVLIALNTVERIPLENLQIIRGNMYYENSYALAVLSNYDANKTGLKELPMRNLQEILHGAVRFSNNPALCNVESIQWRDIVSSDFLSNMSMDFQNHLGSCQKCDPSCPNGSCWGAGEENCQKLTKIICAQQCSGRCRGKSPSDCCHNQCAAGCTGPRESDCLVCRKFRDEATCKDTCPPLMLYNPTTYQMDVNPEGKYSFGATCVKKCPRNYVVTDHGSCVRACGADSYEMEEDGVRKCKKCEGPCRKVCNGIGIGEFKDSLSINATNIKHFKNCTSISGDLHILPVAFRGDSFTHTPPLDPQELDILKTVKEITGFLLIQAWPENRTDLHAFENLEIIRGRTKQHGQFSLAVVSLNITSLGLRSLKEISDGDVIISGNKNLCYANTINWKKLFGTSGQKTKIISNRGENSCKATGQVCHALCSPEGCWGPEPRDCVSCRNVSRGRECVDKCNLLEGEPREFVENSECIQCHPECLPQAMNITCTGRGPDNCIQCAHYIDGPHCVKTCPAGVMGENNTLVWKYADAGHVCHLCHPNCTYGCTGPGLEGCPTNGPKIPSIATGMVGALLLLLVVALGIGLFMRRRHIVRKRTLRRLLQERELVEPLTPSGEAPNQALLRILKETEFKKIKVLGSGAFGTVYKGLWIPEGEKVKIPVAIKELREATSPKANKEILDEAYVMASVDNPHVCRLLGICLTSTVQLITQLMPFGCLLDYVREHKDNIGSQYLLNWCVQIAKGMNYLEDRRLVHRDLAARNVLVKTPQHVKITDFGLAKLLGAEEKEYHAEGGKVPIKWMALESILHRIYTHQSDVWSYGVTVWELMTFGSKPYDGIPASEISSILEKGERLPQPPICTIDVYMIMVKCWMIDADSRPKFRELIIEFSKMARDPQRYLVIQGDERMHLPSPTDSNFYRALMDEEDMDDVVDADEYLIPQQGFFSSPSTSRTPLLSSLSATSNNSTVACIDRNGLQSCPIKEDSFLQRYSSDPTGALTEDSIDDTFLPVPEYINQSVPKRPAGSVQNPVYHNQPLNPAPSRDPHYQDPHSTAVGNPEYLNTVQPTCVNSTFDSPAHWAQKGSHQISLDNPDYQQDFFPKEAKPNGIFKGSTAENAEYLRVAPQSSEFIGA
Sequence of Dickkopf-related protein 1 (Homo sapiens) (O94907 whole entry, looked up): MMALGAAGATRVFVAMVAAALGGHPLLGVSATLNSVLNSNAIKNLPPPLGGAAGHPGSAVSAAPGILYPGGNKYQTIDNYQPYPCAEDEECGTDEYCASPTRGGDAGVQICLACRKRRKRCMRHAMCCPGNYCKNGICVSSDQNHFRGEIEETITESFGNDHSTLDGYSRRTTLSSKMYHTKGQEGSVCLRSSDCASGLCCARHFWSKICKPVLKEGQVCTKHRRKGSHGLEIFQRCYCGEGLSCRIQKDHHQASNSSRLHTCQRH
Sequence of Follistatin-related protein 3 (Homo sapiens) (O95633 whole entry, looked up): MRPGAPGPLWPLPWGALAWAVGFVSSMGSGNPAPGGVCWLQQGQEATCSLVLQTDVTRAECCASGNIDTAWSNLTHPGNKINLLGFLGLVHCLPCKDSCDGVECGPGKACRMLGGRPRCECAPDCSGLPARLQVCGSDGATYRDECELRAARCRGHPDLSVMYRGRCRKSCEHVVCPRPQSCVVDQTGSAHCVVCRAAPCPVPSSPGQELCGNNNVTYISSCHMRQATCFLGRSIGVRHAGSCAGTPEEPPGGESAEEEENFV

Structure (SMILES)	composite z-score [1]	composite z-score [2]	composite z-score [3]	z-score [4]	composite z-score [5]	composite z-score [6]	composite z-score [7]	composite z-score [8]	composite z-score [9]	composite z-score [10]
Cc1ccc([C@H]2C(C(=O)O)=C[C@@H](C)N2S(=O)(=O)c2ccc(C)cc2)cc1	1.23	0.353	0.841	0.709 (inactive)	-0.564	-0.107	-0.19	-0.525	-1.13	1.02
COC(=O)[C@@]1(Cc2ccccc2)[C@H]2c3cc(C(=O)N4CCCC4)n(Cc4ccc(C)o4)c3C[C@H]2CN1C(=O)c1ccccc1	1.21	0.526	1.13	-2.62 (inactive)	-0.143	0.0411	0.36	0.276	-0.578	1.23
COC(=O)c1ccc(C(O)C2C=CC3C(=O)N(C)C(=O)C3N2NC(=O)OC(C)(C)C)o1 (stereo not given)	0.66	0.49	0.266	1.26 (inactive)	0.558	0.483	0.557	0.622	-0.0526	0.399
COC(=O)[C@]1(Cc2ccccc2N=[N+]=[N-])N=C(c2ccc(OCCCO)cc2)O[C@@H]1c1ccccc1N=[N+]=[N-]	1.35	0.0046	0.191	-0.71 (inactive)	0.0833	-0.383	-0.049	0.488	-0.0862	0.755
CCOC(=O)C[C@H]1[C@H](OC(=O)c2ccc(-c3ccccc3)cc2)[C@@H](NC(=O)c2ccc3ccccc3c2)c2cc(OCCCO)ccc2N1C(=O)Cc1ccc(OC)cc1	-0.517	-0.0669	-0.269	-0.334 (inactive)	-0.383	0.247	-0.245	0.368	-0.416	0.487
O=C1C2C=CC(C(O)c3ccc(-c4ccccc4)s3)N(n3cnnc3)C2C(=O)N1Cc1ccccc1 (stereo not given)	0.633	0.0447	0.746	-0.36 (inactive)	0.0262	-0.751	-0.486	-0.435	-0.539	0.631
C=CCN1C(=O)[C@]2(O[C@H](CCO)[C@@H]([Si](C)(C)c3ccc(OC)cc3)[C@@H]2C)c2cc(NC(=O)[C@H](C)O)ccc21	1.45	-0.191	-0.159	-1.26 (inactive)	1.27	0.984	-0.191	0.267	0.0607	0.197
Cc1ccc(S[C@]2(C(=O)NCc3ccccc3)CC(=O)N(Cc3ccccc3Cl)[C@@H]2c2ccc(CO)cc2I)cc1	0.49	0.302	1.13	-1.6 (inactive)	-0.761	-0.528	-1.17	-0.689	-1.22	0.962
C=C(CCCC)C(=O)CC[C@H](OC(=O)c1cccnc1)c1cccc(OCCO)c1	0.681	-0.298	0.165	4.13 (inactive)	0.309	-0.208	-0.502	-0.688	-0.219	1.29
CC(C)(C)N1CC=CC23O[C@@H]4C=CCOC(=O)[C@@H]4[C@H]2C(=O)N(CCCCCO)[C@@H]3C1=O (stereo not given in full)	1.12	-0.275	0.0408	-0.018 (inactive)	-0.804	-1.54	-1.63	-1.67	-0.499	-0.0694
NC(=O)NCC#Cc1ccc2c(c1)[C@]1(C(=O)N2)[C@H](C(=O)NC[C@H](O)c2ccccc2)[C@H]2C(=O)O[C@H](c3ccccc3)[C@H](c3ccccc3)N2[C@@H]1c1ccc(O)cc1	1.23	0.0166	-0.249	0.37 (inactive)	0.893	0.664	0.575	0.553	0.314	1.72
CCCCCCCCCCC(O)C1C=CC2C(=O)N(Cc3ccccc3)C(=O)C2N1n1cnnc1 (stereo not given)	0.724	0.897	0.739	-0.47 (inactive)	-0.262	0.08	-0.384	-0.351	-0.906	1.23
O=C/C=C/c1ccc(Cl)cc1	-0.34	-0.235	0.0073	-1.05 (inactive)	-0.513	-0.966	-0.301	0.0697	0.0956	0.934
COCCOC(=O)N1C(=O)[C@@]2(c3cc(C#CCC(C(=O)OC)C(=O)OC)ccc31)[C@H](c1ccc(O)cc1)N1[C@H](c3ccccc3)[C@H](c3ccccc3)OC(=O)[C@H]1[C@@H]2C(N)=O	0.224	0.36	0.461	-1.06 (inactive)	0.833	1.06	0.212	0.825	0.417	0.626
O=C1OCC=C[C@H]2OC34C=CCN(c5ccc6ccccc6c5)C(=O)[C@H]3N(CCCO)C(=O)[C@@H]4[C@@H]12 (stereo not given in full)	1.17	0.0114	0.899	-1.72 (inactive)	-0.709	-1.34	-1.15	-0.699	-1.06	0.374
[N-]=[N+]=Nc1ccccc1[C@@H]1OC(c2ccc(OCCCO)cc2)=N[C@]1(CCS(=O)(=O)c1ccccc1)C(=O)N1CCOCC1	1.43	1.04	0.994	-0.4 (inactive)	1.37	1.09	0.569	1.36	0.14	1.58

Structure (SMILES)	composite z-score [1]	composite z-score [2]	composite z-score [3]	z-score [4]	composite z-score [5]	composite z-score [6]	composite z-score [7]	composite z-score [8]	composite z-score [9]	composite z-score [10]
CCOC(=O)C1=CC[C@@H](c2ccccc2Cl)N(S(=O)(=O)c2ccc(C)cc2)C1	1.17	0.342	0.928	-1.97 (inactive)	0.403	0.196	-0.138	0.0633	-0.794	0.304
COc1ccc(C#Cc2ccc3c(c2)[C@]2(C(=O)N3)[C@H](c3ccc(O)cc3)N3[C@H](c4ccccc4)[C@H](c4ccccc4)OC(=O)[C@H]3[C@@H]2C(=O)NC[C@H](O)c2ccccc2)cc1	1.14	0.155	0.397	-1.02 (inactive)	0.94	0.755	0.206	0.801	0.233	0.282
COC(=O)C1=CC(CCCO)=CC(C2CC2)N(Cc2sc3ccccc3c2Cl)C=C1C(=O)OC (stereo not given)	1.17	0.589	0.724	-0.8 (inactive)	1.02	0.902	0.0108	0.766	-0.0017	1.06
O=C(NCc1ccccc1)[C@]1(CCS(=O)(=O)c2ccccc2)N=C(c2ccc(OCCCO)cc2)O[C@@H]1c1ccccc1	1.31	0.255	0.264	0.637 (inactive)	1.42	1.32	0.325	1.41	0.168	0.604
CC(C)(C)OC(=O)CC[C@@]1(C(=O)O)N=C(c2ccc(OCCCO)cc2)O[C@@H]1c1ccccc1N=[N+]=[N-]	1.67	1.16	1.36	-0.66 (inactive)	0.991	0.357	-0.288	-0.153	-0.169	1.33
N[C@@H](Cc1ccccc1)Cn1cc(-c2ccccc2)nn1	-0.334	0.552	0.932	-1.38 (inactive)	-0.232	-0.595	0.0157	0.0589	-0.328	0.458
C=CCC(OC(C)=O)[C@@H]1[C@@H](N(Cc2cccc3ccccc23)C(=O)c2cccc3ccccc23)c2cc(OCCCO)ccc2N1C(=O)c1ccc2ccccc2n1 (stereo not given in full)	-0.0758	-0.095	0.181	-0.202 (inactive)	0.635	0.0702	-0.0538	0.256	-0.501	1.45
COc1ccc(C#Cc2ccc3c(c2)[C@]2(C(=O)N3)[C@H](C(=O)NC[C@H](O)c3ccccc3)[C@H]3C(=O)O[C@H](c4ccccc4)[C@H](c4ccccc4)N3[C@@H]2c2ccc(OCCO)cc2)cc1	1.33	0.0324	0.236	-1.46 (inactive)	1.25	1.28	0.487	1.26	0.31	0.123
C=C[C@@H](COC(C)=O)N(Cc1ccccc1[N+](=O)[O-])S(=O)(=O)c1ccc(Br)cc1	1.31	0.278	-0.0205	-2.18 (inactive)	0.863	1.16	1.2	1.39	1.82	1.16
NCCCCCCNC(=O)[C@H]1C[C@H]2C(=O)NCC(=O)N2[C@H]1c1cccc(OCCO)c1	1.56	0.0447	0.161	-0.283 (inactive)	0.641	1.1	0.544	0.563	0.978	-0.0745
COC(=O)[C@@]1(Cc2ccc(F)cc2)[C@H]2c3cc(C(=O)N(C)C)n(CCc4ccccn4)c3C[C@H]2CN1C(=O)c1ccccc1	0.219	0.849	0.312	-3.62 (inactive)	0.355	1.36	0.472	0.869	0.41	0.403
C=CC[C@@]1(C(=O)NCC(O)CO)N=C(c2ccc(OCCCO)cc2)O[C@@H]1c1ccccc1N=[N+]=[N-] (stereo not given in full)	0.663	0.854	1.12	-1.25 (inactive)	0.618	-0.669	-0.656	0.326	-0.612	1.02
CC(=O)NCCCC[C@@H]1NC(=O)[C@H]2C[C@@H](C(=O)NCCCCCC[N+](C)(C)C)[C@@H](c3cccc(OCCO)c3)N2C1=O	1.44	-0.104	-0.207	-1.6 (inactive)	1.17	0.917	0.848	1.58	1.85	0.695
CC(C)NC(=O)[C@@H]1c2ccccc2C(=O)N(Cc2ccccc2Cl)[C@H]1c1ccc(CO)cc1	0.284	0.0098	0.448	0.62 (inactive)	-0.584	0.0016	-0.903	-0.398	-0.645	0.365
CCCCCN1CC=CC23O[C@@H]4/C=C\CCCOC(=O)C4[C@H]2C(=O)N(CCCCCCO)[C@@H]3C1=O (stereo not given in full)	1.43	-0.231	0.139	-3.07 (inactive)	-0.894	0.233	-0.0633	-0.0242	-1.22	1.26
